From PubChem BioAssay AID1508600 (Functional Genomics Laboratory (NCATS/FGL), 2020)
Screen size: about 53,000 sequences; about 3,700 (7%) were called active.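 How the source made its calls: active means gene knockdowns whose robust z-score for IL-1 alpha signal is at least 2 or at most -2, so actives lie on both sides; inactive means the rest.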 The sample as a whole holds a higher share of actives than the screen did.

Assay: Components of the Cytosolic LPS Sensing Pathway: Gene Identification via Genome-wide siRNA Screen;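 further: robust z of the log signal after scaling to non-targeting control siRNA wells of the plate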
Settings: RAW264.7 macrophages, IL-1a HTRF, actives lie on both sides, screened at 100 nM (by protocol), cells primed 5 h with Pam3CSK4 first
Summary of the method: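 Cells (RAW264.7, 1×10^4 per well) were transfected with siRNA at 100 nM and cultured 48h at 37 degrees C. Pam3CSK4 was added for 5 hours; LipidA transfection followed for 24 hour. IL-1a was then measured by HTRF.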

z-score, inactive:
GAACGUGCAGCUGACAGAGTT against Ppp1ca -1.03, GCCAAGACCUAUGAGUAUATT against Naaladl1 1.33, GGCUGUGCAUUAUAUCCUUTT against Lhfpl1 1.2, GGUUGAGUUUCAGUGCAUCTT against Klhl28 -0.632, GGAUGAGUUUGACAAGCUGTT against Rhou -0.735, GGAGCUUUCUCAAGAUUCATT against Arid1a 0.263, GGUGCAUGGAAAAAAAUUATT against Neil2 -0.691, CCAAGCUUAUUGACAAUGATT against Spta1 0.213, GGACAAGAAGAAAGAAAAGTT against Tmbim6 -1.07, CGACUGGAAUCUAAUAACUTT against Fgf2 0.987, GCUUCGACAAAAGAAGAUGTT against Ccdc174 -0.373, CCCGGAUGAUGGAGAUAUUTT against Mnd1 -1, CCUGGACAAGCUAUACCUUTT against Cdc45 0.952, CCGAAAUAAGGCUAGCUCATT against Rfx6 -0.282, CCUGAUGGGUUACCUAUGCTT against Col25a1 -0.379, UUUGCUGUCCUUUCUUUCATT against Olfr122 -1.84, GGAGGACUUUCAGUUAUAUTT against Ogfod3 1.32, CGUGCCAGACCUAUAGCUUTT against Mlxip -0.226, CCCUAGUGAUAAGGAAUGCTT against Cxcl9 0.228, GGGUAACAUGAAGAUCAAUTT against Rnf19a 0.488, GGCCAUGGUGGCGUGUUAUTT against Egln2 -0.524, GGGCUUGUUUGACUUUCAUTT against Btd 0.175, GGUAACCAAAACAAUUCUGTT against Cog8 -0.00241

z-score, active:
CCCAAAGUGCUUUACAAUGTT against Aard 2.1, GGGCUGUGGAAACAAUUUATT against Zpld1 2.32, GGUUGAAGCAGAAGAUAAUTT against Asnsd1 -2.2, CCUGAAAGAUGCUCUCUAUTT against Inpp4b 4.27, GGCCCAAGAGAACAUCAAATT against Speer2 -2.16, GGCUUUCAAGCUAACUGAUTT against Sf3b2 -2.39
